# Screens: PubChem, National Center for Advancing Translational Sciences (NCATS)
# Only some compounds are listed: those with a hit (about 20% of all), similar ones and a draw of the others.
# HCMV antiviral: human cytomegalovirus inhibition; HFF cells, HCMV-luciferase reporter, 72 h; active compounds read low; activity change, negative = inhibition, % at 57.5 µM; 4.5% of 410,000 active; AID 1259415; in the data active means activity change below about -60%; inconclusive means no clear call, values can overlap the other calls; inactive means above about -39%; further: on the % scale 0 is the no-effect control and ±100 the full control effect
#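 Two compound doses tested in HFFs infected with HCMV-luciferase, MOI 1 PFU/cell, 72 h at 37C. Lysate luminescence read with OneGlo; data normalized against buffer-only and 10uM Salinomycin inhibitor controls.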
# Pf growth 48h: inhibits P. falciparum growth in the first generation, 48 h; Potency, µM (series often up to 28.7 µM), for the others: at the highest dose activity change, negative = inhibition, hits mostly inhibitors; 5.9% of 310,000 active; P. falciparum luciferase growth in erythrocytes, 48 h; further: potency means the concentration at half of the fitted maximal effect; on the % scale 0 is the no-effect control and ±100 the full control effect
#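 Luminescence readout; reporter = integrated firefly luciferase in P. falciparum. RBC culture at 2% hematocrit, 0.1% parasitemia final, 37 C/5% CO2; decreased signal taken as growth inhibition.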
# Cycloheximide cs: counter-screen for Shiga toxin inhibitors: cycloheximide protein synthesis inhibition. cell reporter, cycloheximide protein synthesis inhibition counterscreen. max response, %. 12% of 300,000 active; in the data active means max response mostly above about 13%, no sharp cut-off; inactive means mostly below about 14%; further: read at 38.3 µM for the half of the compounds with a filed dose; 0% is about no effect
# Pf growth 96h: inhibits malaria parasite growth, 96 h; P. falciparum luciferase reporter growth, 96 h; Potency, µM (series often up to 28.7 µM), inactives show at the top dose activity change, negative = inhibition, hits mostly inhibitors; 6.9% of 320,000 active; AID 504834; further: potency means the concentration at half of the fitted maximal effect; on the % scale 0 is the no-effect control and ±100 the full control effect
#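 P. falciparum expressing integrated firefly luciferase grown in erythrocytes (2% hematocrit, 0.05% parasitemia final) with compounds for 96 hours at 37 C, 5% CO2. Growth inhibition read as loss of luminescence after adding luciferase detection reagent.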
# Shiga toxin inh: Shiga toxin inhibition. inhibition, % at 38.7 µM. Vero cells, Shiga toxin protein synthesis inhibition reporter. 9.2% of 290,000 active; in the data active means inhibition mostly above about 28%, no sharp cut-off; inactive means mostly below about 43%; further: 0% is about no effect
# The depositor's hits bear a star; u = inconclusive; x = not tested or not shown; + = active, no number; [ ] = dose if it differs, or a comment. Unless noted, the call rests on the fitted dose curve; in most records, active means well fitted inhibition curve with a large enough effect; inconclusive means small, poorly fitted or top-dose-only effect, or another doubt; inactive means no such curve, though single readings can be large or run the other way.
SMILES,HCMV antiviral,Pf growth 48h,Cycloheximide cs,Pf growth 96h,Shiga toxin inh
O=C(/C=C/Nc1ccc(OC(F)(F)F)cc1)C(F)(F)F,8.7,37.9%,-2.8,153.9%,-11.6
COc1cc2c(cc1OC)CN(Cc1ccc(OC)c(C)c1OC)CC2,20.6,-12.3%,-1.1,2.1%,-3.3
COC(=O)c1cc2occc2n1Cc1nc(-c2ccccc2Cl)oc1C,-39.8,-18.6%,-4.3,11.7µM*,-17.0
Cc1ccc(C(O)CCc2ccc(N)cc2)cc1 (centres undefined),28.6,x,4.1,0.0%,11.5
CC(=O)N1CCCc2cc(S(=O)(=O)N3CCCC(C(=O)Nc4cc(Cl)ccc4C)C3)ccc21 (centres undefined),-22.8,x,x,x,x
N#Cc1cc2c(nc1SCC(N)=O)CCCCC2,48.8,x,17.8*,135.4%,107.1
CN(C)c1nc(N/N=C/c2ccccc2O)nc(Nc2ccc(F)cc2)n1,u,3.7µM*,8.1,2.0%,15.4
O=C(Nc1ccc(CN2CCOCC2)cc1)c1ccc(Br)cc1,-20.1,35.6%,17.3*,23.5%,31.4
CCCN(CC1CC1)C(=O)COC(=O)c1[nH]c(C)c(C(=O)OCC)c1C,-3.4,x,14.3,11.7µM*,-0.4
Cc1ccc(C)c(N2CCN(C(=O)C3CCCN(S(=O)(=O)c4c(C)noc4C)C3)CC2)c1 (centres undefined),-18.3,11.7µM*,-1.4,-23.7%,-3.6
CC(C)(C)c1nnc2sc(SCC(=O)c3ccc(Cl)cc3)nn2c1=O,x,u,-0.3,0.0%,2.1
OC(CN1CCOCC1)Cn1c(-c2cccc(Cl)c2)nc2ccccc21 (centres undefined),-101.8*,-20.7%,-2.9,x,-1.7
O=C(O)c1ccc(-c2ccc(Cl)cc2Cl)o1,9.7,x,-4.2,1.0%,-4.9
Cc1ccc(C)c(CN2CCC(CNC(=O)Nc3ccc(Cl)cc3)CC2)c1,-22.7,6.5%[0.00184 µM],30.7,u,26.5
CCOc1ccc(N2C(=O)S/C(=C\c3cccn3C)C2=O)cc1,40.9,3.29µM*,10.2,2.94µM*,29.7
CCOc1cc(/C=N/O)ccc1OCc1ccc([N+](=O)[O-])cc1,-10.6,-27.2%,9.1,9.0%,37.4*
CC(=O)Nc1ccc(OCCOCCOc2ccc(NC(C)=O)cc2)cc1,43.9,5.2%,x,-5.8%,x
Cc1nonc1OCCNc1ccc([N+](=O)[O-])cc1[N+](=O)[O-],-37.6,4.1%,-1.8,48.6%,-4.9
COc1cccc(CC2(CO)CCCN(Cc3sc(N4CCCC4)nc3Cl)C2)c1 (centres undefined),2.9,u,-1.0,14.7µM*,11.4
Cc1cc(C)c(S(=O)(=O)c2cccc(C(F)(F)F)c2)c(=O)[nH]1,-12.0,u,-2.7,15.3%,2.9
Cc1cc(/C(N)=N/OC(=O)Nc2ccccc2)no1,54.4,59.1%,23.5*,54.6%,42.1*
CN(CCc1cn[nH]c1)Cc1nc(Cc2ccccc2F)no1,-31.7,9.9%,-2.8,u,0.4
CCC1(C)Nc2ccccc2C(=O)N1O (centres undefined),57.0,u,-2.8,52.3%,-17.4
O=C1[C@@H]2CSCCS(=O)(=O)N2C(=O)N1C1CCCCC1,-19.5,x,x,x,x
Cc1csc2nc(CCNS(=O)(=O)c3ccccc3)cn12,30.5,x,x,x,x
SMILES,HCMV antiviral,Pf growth 48h,Cycloheximide cs,Pf growth 96h,Shiga toxin inh
C/C(=N\NC(=S)Nc1ccc(C(C)C)cc1)c1ccc2c(c1)OCO2,18.8,-6.5%,10.7,u,35.3*
CN(C)C(=O)CCc1ccc2c3c([nH]c2c1)[C@]1(C)[C@@H](C(=O)N2CCCCC2)C[C@H](CC(=O)NCC24CC5CC(CC(C5)C2)C4)C(=O)N1CC3,-90.1*,x,x,x,x
CCc1c(C(=O)Nc2ccc(C)c(C)c2)[nH]c(C)c1C(C)=O,65.1,-9.8%,40.0*,3.1%,83.6*
Cc1ccc(C)c(NC(=O)CSc2nnc(CNC(=O)c3ccco3)n2C)c1,-12.8,27.8%,15.9,2.08µM*,-1.5
CCOC(=O)[C@]12Cc3cc(OC)ccc3[C@H]1N(C1CCCCC1)C(=O)c1ccccc12,-101.0*,x,x,x,x
CCN(CC)S(=O)(=O)c1cccc2cc(C(=O)O)c(O)cc12,17.6,-5.6%,-3.6,-20.0%,-3.5
COC(=O)C1CCN(C(=O)C2CCN(C(=O)[C@H](C)NS(=O)(=O)c3ccc(C)cc3)CC2)CC1,19.3,u,-1.7,11.7µM*,-1.4
CCc1ccc(NC(=O)CSc2ccc(-c3cccnc3)nn2)cc1,u,u,5.9,0.0%,-3.8
Cc1cccc(NC(=O)COC(=O)c2nn(C)c(=O)c3ccccc23)c1C,2.4,x,x,x,x
CC1CCCC(C)N1CCNC(=O)CCc1nnc2n(Cc3ccccc3)c(=O)c3ccccc3n12 (centres undefined),-21.4,u,-2.8,11.7µM*,-2.0
CCOC(=O)c1csc(COc2ccc(OC)cc2)n1,24.9,188.5%,61.0*,0.0%,122.1*
CN(C(=O)COC(=O)c1cc2ccccc2oc1=O)C1CCCCC1,11.5,x,x,x,x
COc1ccc(/C=N/NC(=O)c2ccc(Br)o2)cc1Cn1cc([N+](=O)[O-])cn1,-2.9,25.5%,38.9*,-22.2%,76.9*
COc1cc2oc(=O)cc(-c3ccc(-c4ccc(NC(C)=O)cc4)cc3)c2c(OC)c1OC,x,x,53.2*,x,81.2*
CCN(C(=O)CSc1nc2ccccc2n1CC(=O)Nc1cccc(C#N)c1)c1ccccc1,-3.2,x,x,x,x
CCc1noc(-c2ccc(N3CCCCC3C)c([N+](=O)[O-])c2)n1 (centres undefined),54.7,x,x,x,x
Cc1cnc(C2OCCO2)c2cccc(N)c12,-14.4,x,x,x,x
CC1CCCCN1C(=O)CSc1nc2ccccc2[nH]1 (centres undefined),-32.3,73.7%,32.6*,-1.3%,81.3*
COc1ccc(C(=O)COC(=O)/C=C/c2ccccc2)c(OC)c1,-22.8,12.7%,x,-3.1%,x
COCCNC(=S)N1CCN(c2nc3ccccc3s2)CC1,-33.8,45.7%,32.1*,18.3%,93.3
COc1ccc(CNC(=O)c2cccc(C)c2[N+](=O)[O-])cc1,-4.6,-6.4%,-1.5,u,23.0
Cc1cccc(N2CCN(C(=O)CCCSc3nc4ccccc4[nH]3)CC2)c1C,u,u,-1.5,9.28µM*,-19.5
CC(=O)Nc1ccc(S(=O)(=O)Nc2cc(-c3cn4ccccc4n3)ccc2C)cc1,19.4,x,x,x,x
CCOC(=O)c1oc2ccc(S(=O)(=O)n3nc(-c4ccc(Br)cc4)cc3N)cc2c1C,0.3,x,x,x,x
CC1CCN(C(=O)C2CCCN(S(=O)(=O)c3cccc4nsnc34)C2)CC1 (centres undefined),-27.9,5.3%,-2.0,-29.3%,-3.8
Cc1cc(C)c(NC(=O)C(C)n2nc(C)c3sc4ccccc4c3c2=O)c(C)c1 (centres undefined),-4.2,x,x,x,x
CNS(=O)(=O)c1cn(CC(=O)Nc2cccc(C(F)(F)F)c2)cc1S(=O)(=O)NC,+,x,x,x,x
